Experimental data as given in PubChem BioAssay (NCI).
Compounds without any hit were thinned out: in the full panel of roughly 79,000, 15% have a hit. The source made the active and inactive calls. Cut-off read from the data, not from the text of the source: active = growth inhibition above about 70%; inactive = the rest.

Assay: NCI Yeast Anticancer Drug Screen. Data for the bub3 strain (AID 167)
Details: S. cerevisiae bub3 mutant strain, at 5.0 µM (retest, dose inferred, filed as 0.5), hits give high values
How it was run: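 Mutant yeast screening strain plus compound; vehicle-treated cultures serve as the 0% inhibition reference.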

| SMILES | growth inhibition |
| --- | --- |
| OC1C2COc3nc4ccccc4n3C(O2)C1O (stereo not given) | -69% (inactive) |
| CN(C)CC1Cc2ccsc2C1=O (stereo not given) | 0% (inactive) |
| CCCC(O)C[N+](=O)[O-] (stereo not given) | -1% (inactive) |
| CC1=NC(C)=C(/C(C)=N/NC(=O)c2ccccc2O)C(C)/C1=C(/C)NNC(=O)c1ccccc1O (stereo not given) | -3% (inactive) |
| O=[N+]([O-])c1cccc(S(=O)(=O)N/N=C/c2cc(I)cc([N+](=O)[O-])c2O)c1 | 2% (inactive) |
| CNC(=O)OC(C)CN1c2ccccc2Sc2ccc(Cl)cc21 (stereo not given) | 26% (inactive) |
| O=[N+]([O-])c1ccc(NSc2ccccc2)cc1 | 10% (inactive) |
| CCOc1ccc2c(c1)nc1ccccc1[n+]2CC | 6% (inactive) |
| O=C1C=CC(=O)c2c(O)c(N3CCN(CCO)CC3)c(Cl)c(O)c21 | 47% (inactive) |
| O=C1CSC(c2cccc([N+](=O)[O-])c2)N1c1ccc(-c2ccc(-n3c(-c4ccccc4)nc4ccccc4c3=O)cc2)cc1 (stereo not given) | -12% (inactive) |
| CCC(=O)c1ccc2ccc3ccccc3c2c1 | 12% (inactive) |
| N#CSCc1c(Cl)cccc1Cl | 64% (inactive) |
| O=[N+]([O-])/C(C(Cl)=C(Cl)Cl)=C(/Sc1ccccc1)N1CCOCC1 | -20% (inactive) |
| COc1c2occc2c(OC)c2c(C)c(C(=O)OCCN3CCOCC3)oc12 | 1% (inactive) |
| COc1cnn(-c2ccccc2)c(=O)c1SCc1ccc(Cl)c(Cl)c1 | 2% (inactive) |
| COc1ccc(/C=C/c2c[n+]([O-])ccc2[N+](=O)[O-])cc1 | 9% (inactive) |
| CS(=O)(=O)OCCCN(CCCOS(C)(=O)=O)c1ccc(C=Nc2ccc(-c3csc(COc4ccc(Br)cc4Br)n3)cc2)cc1 | 5% (inactive) |
| O=C(Nc1ccccc1-c1nn(C(=S)Nc2ccccc2)c(=S)n(C(=S)Nc2ccccc2)c1=O)C(F)(F)F | -41% (inactive) |
| Cc1ccc(N=C(N)NN=C(c2ccc(Cl)cc2)c2ccc(Cl)cc2)cc1 | 6% (inactive) |
| Cc1cccc(C)c1N1C(=O)C(=O)C(c2nc3ccccc3s2)/C(=N/NC(=O)c2ccccc2O)C1=O (stereo not given) | 19% (inactive) |

| SMILES | growth inhibition |
| --- | --- |
| CN(C)CC1CC/C(=C\c2ccc(O)cc2)C1=O (stereo not given) | -26% (inactive) |
| CCCCCC=C(c1cc(Br)cc(C(=O)O)c1O)c1cc(Br)cc(C(=O)O)c1O | 0% (inactive) |
| CCS(CC)(CC)CC1CCCC2=CCC(P(=O)(c3ccccc3)c3ccccc3)CC21 (stereo not given) | -8% (inactive) |
| Cc1c[n+](=O)c2ccccc2n1[O-] | 13% (inactive) |
| O=C1CC(=S)NC(=S)N1 | -2% (inactive) |
| CC1=NN(C(=O)c2ccc(Cl)cc2)C(=O)C1N=Nc1ccc(S(=O)(=O)Nc2ncccn2)cc1 (stereo not given) | -2% (inactive) |
| COC(=O)c1cc(=O)n(-c2ccccc2OC)c(SC)n1 | -5% (inactive) |
| CCCCN(CCCC)Cc1ccc(NC(C(=O)c2ccccc2)c2ccccc2)cc1 (stereo not given) | 0% (inactive) |
| Cn1cc(/C=C/[N+](=O)[O-])c2ccc(OCc3ccccc3)cc21 | 14% (inactive) |
| O=C(c1ccc([N+](=O)[O-])cc1)N1CCCSC1=S | 6% (inactive) |
| CCCCCCCCC(=O)NCCN(CCN)C(=O)CCCCCCCC | -47% (inactive) |
| Cc1nc2sc3c(c2c2nnnn12)CCCC3 | 3% (inactive) |
| CCC(CC)(C(=O)Nc1ccc2c(c1)c(=O)c1ccccc1n2C)C(=O)Nc1ccc2c(c1)c(=O)c1ccccc1n2C | -10% (inactive) |
| Cc1ccccc1N1CCN(c2c3c(nc4ccccc24)CCCCC3)CC1 | -9% (inactive) |
| O=C(Nc1ccccc1)c1cc(Cl)ccc1O | 25% (inactive) |
| CCCCCCCCCCCCCCCCCCOP(=O)([O-])OC1CC[N+](C)(C)CC1 | 97% (active) |
| CN(C)c1ccc(C(O)(Cc2cccc(C#N)c2)c2ccc(N(C)C)cc2)cc1 | 2% (inactive) |
| CC(=O)N1CCC(Cc2ccccc2)CC1 | -51% (inactive) |
| O=[N+]([O-])c1ccc(-n2ncc3cccnc32)c([N+](=O)[O-])c1 | 33% (inactive) |
| CC(C)OC(=O)c1ccc(NCC2=CC(=O)C=CC2=O)cc1Cl | 55% (inactive) |

Same assay, conditions: S. cerevisiae bub3 mutant strain, at 50.0 µM (retest, dose inferred, filed as 5.0), hits give high values

| SMILES | growth inhibition |
| --- | --- |
| OC1C2COc3nc4ccccc4n3C(O2)C1O (stereo not given) | -84% (inactive) |
| CN(C)CC1Cc2ccsc2C1=O (stereo not given) | 88% (active) |
| CCCC(O)C[N+](=O)[O-] (stereo not given) | 4% (inactive) |
| CC1=NC(C)=C(/C(C)=N/NC(=O)c2ccccc2O)C(C)/C1=C(/C)NNC(=O)c1ccccc1O (stereo not given) | -3% (inactive) |
| O=[N+]([O-])c1cccc(S(=O)(=O)N/N=C/c2cc(I)cc([N+](=O)[O-])c2O)c1 | -1% (inactive) |
| CNC(=O)OC(C)CN1c2ccccc2Sc2ccc(Cl)cc21 (stereo not given) | 98% (active) |
| O=[N+]([O-])c1ccc(NSc2ccccc2)cc1 | 98% (active) |
| CCOc1ccc2c(c1)nc1ccccc1[n+]2CC | 36% (inactive) |
| O=C1C=CC(=O)c2c(O)c(N3CCN(CCO)CC3)c(Cl)c(O)c21 | 98% (active) |
| O=C1CSC(c2cccc([N+](=O)[O-])c2)N1c1ccc(-c2ccc(-n3c(-c4ccccc4)nc4ccccc4c3=O)cc2)cc1 (stereo not given) | 91% (active) |
| CCC(=O)c1ccc2ccc3ccccc3c2c1 | 87% (active) |
| N#CSCc1c(Cl)cccc1Cl | 95% (active) |
| O=[N+]([O-])/C(C(Cl)=C(Cl)Cl)=C(/Sc1ccccc1)N1CCOCC1 | 99% (active) |
| COc1c2occc2c(OC)c2c(C)c(C(=O)OCCN3CCOCC3)oc12 | 56% (inactive) |
| COc1cnn(-c2ccccc2)c(=O)c1SCc1ccc(Cl)c(Cl)c1 | 51% (inactive) |
| COc1ccc(/C=C/c2c[n+]([O-])ccc2[N+](=O)[O-])cc1 | 97% (active) |
| CS(=O)(=O)OCCCN(CCCOS(C)(=O)=O)c1ccc(C=Nc2ccc(-c3csc(COc4ccc(Br)cc4Br)n3)cc2)cc1 | 90% (active) |
| O=C(Nc1ccccc1-c1nn(C(=S)Nc2ccccc2)c(=S)n(C(=S)Nc2ccccc2)c1=O)C(F)(F)F | 50% (inactive) |
| Cc1ccc(N=C(N)NN=C(c2ccc(Cl)cc2)c2ccc(Cl)cc2)cc1 | 24% (inactive) |
| Cc1cccc(C)c1N1C(=O)C(=O)C(c2nc3ccccc3s2)/C(=N/NC(=O)c2ccccc2O)C1=O (stereo not given) | 19% (inactive) |

| SMILES | growth inhibition |
| --- | --- |
| CN(C)CC1CC/C(=C\c2ccc(O)cc2)C1=O (stereo not given) | 97% (active) |
| CCCCCC=C(c1cc(Br)cc(C(=O)O)c1O)c1cc(Br)cc(C(=O)O)c1O | 94% (active) |
| CCS(CC)(CC)CC1CCCC2=CCC(P(=O)(c3ccccc3)c3ccccc3)CC21 (stereo not given) | -8% (inactive) |
| Cc1c[n+](=O)c2ccccc2n1[O-] | -11% (inactive) |
| O=C1CC(=S)NC(=S)N1 | -8% (inactive) |
| CC1=NN(C(=O)c2ccc(Cl)cc2)C(=O)C1N=Nc1ccc(S(=O)(=O)Nc2ncccn2)cc1 (stereo not given) | -8% (inactive) |
| COC(=O)c1cc(=O)n(-c2ccccc2OC)c(SC)n1 | 58% (inactive) |
| CCCCN(CCCC)Cc1ccc(NC(C(=O)c2ccccc2)c2ccccc2)cc1 (stereo not given) | 52% (inactive) |
| Cn1cc(/C=C/[N+](=O)[O-])c2ccc(OCc3ccccc3)cc21 | 34% (inactive) |
| O=C(c1ccc([N+](=O)[O-])cc1)N1CCCSC1=S | 11% (inactive) |
| CCCCCCCCC(=O)NCCN(CCN)C(=O)CCCCCCCC | 97% (active) |
| Cc1nc2sc3c(c2c2nnnn12)CCCC3 | 11% (inactive) |
| CCC(CC)(C(=O)Nc1ccc2c(c1)c(=O)c1ccccc1n2C)C(=O)Nc1ccc2c(c1)c(=O)c1ccccc1n2C | 78% (active) |
| Cc1ccccc1N1CCN(c2c3c(nc4ccccc24)CCCCC3)CC1 | 95% (active) |
| O=C(Nc1ccccc1)c1cc(Cl)ccc1O | 49% (inactive) |
| CCCCCCCCCCCCCCCCCCOP(=O)([O-])OC1CC[N+](C)(C)CC1 | 99% (active) |
| CN(C)c1ccc(C(O)(Cc2cccc(C#N)c2)c2ccc(N(C)C)cc2)cc1 | -5% (inactive) |
| CC(=O)N1CCC(Cc2ccccc2)CC1 | 89% (active) |
| O=[N+]([O-])c1ccc(-n2ncc3cccnc32)c([N+](=O)[O-])c1 | 99% (active) |
| CC(C)OC(=O)c1ccc(NCC2=CC(=O)C=CC2=O)cc1Cl | 100% (active) |
